According to PubChem BioAssay (NCATS):
Results filed as inconclusive are left out. Active and inactive are the calls of the source. Unless noted, calls follow the shape of the dose curve; as a rule, active = well fitted curve in the direction sought with a large enough effect; inconclusive = small, poorly fitted or top-dose-only effect, or another doubt; inactive = no such curve, though single readings can be large; an effect the other way counts as inactive or inconclusive.

Experiments:
[1] = biological target: Cytochrome P450 3A4 (Homo sapiens) (UniProt P08684); test: qHTS Assay for Activators of Cytochrome P450 3A4 (AID 885); also: nearly all actives have a fitted effect of over 65% in size
Sequence of Cytochrome P450 3A4 (Homo sapiens) (P08684 whole entry, looked up): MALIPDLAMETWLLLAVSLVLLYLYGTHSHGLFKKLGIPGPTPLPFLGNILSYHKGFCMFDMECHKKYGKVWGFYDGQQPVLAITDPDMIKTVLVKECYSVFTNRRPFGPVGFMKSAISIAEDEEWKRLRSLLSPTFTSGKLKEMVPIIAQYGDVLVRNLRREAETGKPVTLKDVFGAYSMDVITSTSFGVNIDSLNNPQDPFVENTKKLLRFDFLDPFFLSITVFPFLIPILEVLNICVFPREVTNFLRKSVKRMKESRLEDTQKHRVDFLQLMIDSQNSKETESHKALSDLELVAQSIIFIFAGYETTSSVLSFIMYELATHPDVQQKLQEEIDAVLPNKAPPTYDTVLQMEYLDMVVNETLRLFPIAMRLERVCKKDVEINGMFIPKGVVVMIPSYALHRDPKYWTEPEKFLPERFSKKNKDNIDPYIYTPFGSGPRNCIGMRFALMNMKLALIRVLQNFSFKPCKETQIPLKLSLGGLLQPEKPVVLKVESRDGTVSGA
In short: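 Signal was normalized against complete inhibition by 57 uM ketoconazole. The reaction used 20nM CYP3A4 with 25uM Luciferin-PPXE, 10-min compound preincubation and a 60-min NADPH-supported step at RT.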

[2] = Confirmation and Secondary Assay for Modulators of Hemoglobin Beta Chain Splicing at IVS2 654 locus (AID 910);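 also: HeLa cells stably carrying EGFP split by mutant beta-globin IVS2-654 intron; per-well total GFP intensity by laser scanning cytometry after 2-day treatment; % of control where 0% means no effect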
In short: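 Readout: per-well total peak green fluorescence (488 nm ex, 500–520 nm em) from objects 5–250 µm, reflecting correct splicing of an EGFP-654 reporter. Compounds were applied for 2 days at 37 °C to overnight-plated HeLa EGFP-654 cells; controls were DMSO and 500 nM IVS2-654 PNA.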

[3] = Confirmation and Secondary Assay for Modulators of Hemoglobin Beta Chain Splicing at IVS2 705 locus (AID 930);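 also: HeLa cells stably expressing the EGFP-705 splicing reporter; % of control where 0% means no effect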
In short: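 Restored EGFP fluorescence after 2-day compound exposure reports splicing correction in IVS2-705 EGFP reporter HeLa cells; positive control was 500 nM splice-blocking PNA oligo. Signal measured as well total peak GFP intensity (488 nm excitation).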

[4] = qHTS Assay for Lipid Storage Modulators (AID 1519; calls by dose curve; as to activity change, negative = inhibition: % is scaled to controls: 0 for no effect and ±100 for the full control effect); conditions: Drosophila S3 cells, BODIPY lipid droplet/cell ratio, laser cytometry, cells loaded with oleic acid; for activity change, negative = inhibition: at 57.5 µM (top of the series)
In short: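 Cells seeded at 5,000 per well were treated with compounds over a concentration series and loaded with oleic acid (400 uM, as added). Lipid droplet fluorescence (488 nm excitation, 500-530 nm channel) was read by laser-scanning cytometry and normalized to 20 uM Triacsin C.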

[5] = biological target: Cytochrome P450 3A4 (Homo sapiens) (UniProt P08684); test: qHTS Assay for Inhibitors and Substrates of Cytochrome P450 3A4 (AID 884); also: % is scaled to controls: 0 for no effect and ±100 for the full control effect; nearly all actives have a fitted effect of over 50% in size
In short: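 20 nM human CYP3A4 with 25 uM Luciferin-PPXE (at KM) in 200 mM KPO4, preincubated 10 min with compound; NADPH regeneration started a 60 min RT reaction. Luciferin detected by luminescence, normalized to 57 uM ketoconazole as full inhibition.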

[6] = measured here: cell count channel max response
[7] = measured here: lipid channel max response

SMILES | Potency [1] | Potency [2] | Potency [3] | activity change, negative = inhibition [4] | max response [4, 6] | max response [4, 7] | Potency [5]
CC(C)=CCc1c2c(c(O)c3c(=O)c(O)c(-c4ccccc4)oc13)C=CC(C)(C)O2 | inactive | inactive | inactive | 0.956% (inactive) | -0.903% | -0.353% | –
CC(=O)O[C@]1(C)CC[C@]23CC1C(C)(C)C2CC[C@@H]3C (stereo partly specified) | – | inactive | inactive | 3.63% (inactive) | 7.64% | 13.6% | inactive
CC(C1OC(C)(C)C(O)C1O)C1CC[C@@]2(C)C3=CCC4C(C)(C)C(=O)CC[C@]4(C)C3CC[C@@]12C (stereo partly specified) | – | inactive | inactive | 5.14% (inactive) | -0.971% | 3.6% | inactive
CC(=O)OCC1=C(C(=O)O)N2C(=O)C(NC(=O)Cc3cccs3)C2SC1 (stereo unspecified) | inactive | inactive | inactive | 9.08% (inactive) | 8.85% | 22% | –
COC(=O)/C=C/C(C)=C/C=C/C(C)=C/C=C/C=C(C)/C=C/C=C(C)/C=C/C(=O)O | – | inactive | inactive | 5.02% (inactive) | 17.2% | 24.2% | inactive
CC(CCC(=O)O)C1CCC2C3CC[C@H]4CC(O)CC[C@@]4(C)C3C=C[C@]12C (stereo partly specified) | – | inactive | inactive | 5.52% (inactive) | 9.1% | 18.3% | inactive
C#CCCCCCCCCCCCc1ccco1 | inactive | inactive | inactive | 2.25% (inactive) | 8.94% | 11.4% | –
CC(C)CCCC(C)C1CCC2C3=CC[C@@H]4CC(O)CC[C@@]4(C)C3CC[C@]21C (stereo partly specified) | – | inactive | inactive | -3.72% (inactive) | 6.46% | 4.39% | inactive
Oc1cc(O)c2c(c1)OC(c1cc(O)c(O)c(O)c1)C(O)C2 (stereo unspecified) | – | inactive | inactive | 12.8% (inactive) | 12.7% | 24.8% | inactive
CC(=O)OC1CC(OC(C)=O)[C@]2(C)C(CC(=O)[C@]3(C)C2CC[C@@]2(C)C(C(=O)O)OC(=O)C4OC423)C1(C)C (stereo partly specified) | inactive | inactive | inactive | 3.41% (inactive) | 10.8% | 15.4% | –
COC1=CC(=O)C(O)=C/C1=C\C=C\c1ccccc1 | inactive | inactive | inactive | -23.3% (inactive) | -8.41% | -29.1% | –
COC(=O)c1c(C)cc(OC)cc1O | inactive | inactive | – | 8.17% (inactive) | 10% | 23.5% | –
O=c1c(O)cccc2cc(O)c(O)c(O)c12 | inactive | inactive | – | 9.52% (inactive) | 11.8% | 24.4% | –
CC(CC(O)C1OC1(C)C)C1CCC2(C)C3=CCC4C(C)(C)C(=O)CCC4(C)C3CC[C@@]12C (stereo partly specified) | – | inactive | inactive | 3.08% (inactive) | 2.59% | 11% | inactive
CCCCC(=O)O[C@@]1(C(=O)CO)C(C)CC2C3CCC4=CC(=O)C=C[C@@]4(C)[C@]3(F)C(O)C[C@]21C (stereo partly specified) | inactive | inactive | inactive | -6.08% (inactive) | 9.88% | 7.08% | –
O=c1c(O)c(-c2ccccc2)oc2cc(O)ccc12 | inactive | inactive | inactive | 6.29% (inactive) | -1.89% | 5.57% | –
CCCCCCCC/C=C/CCCCCCCCOP(=O)([O-])OCC[N+](C)(C)C | – | inactive | inactive | 12.8% (inactive) | 12.4% | 28.9% | inactive
CCCC1CC(C(=O)N[C@H](C(C)O)C2OC(SC)[C@@H](O)C(O)C2O)N(C)C1 (stereo partly specified) | – | inactive | inactive | 12.2% (inactive) | 19.1% | 38.8% | inactive
CC(C)c1c(O)ccc2c1CCC1[C@@](C)(CO)CCC[C@@]21C (stereo partly specified) | inactive | inactive | inactive | 10.8% (inactive) | 14.4% | 26.5% | –
CC1(C)OC2CC3C4CC(F)C5=CC(=O)C=C[C@@]5(C)[C@@]4(F)C(O)C[C@@]3(C)[C@]2(C(=O)CO)O1 (stereo partly specified) | inactive | inactive | inactive | 3.9% (inactive) | 10.6% | 16.5% | –
CC12CCCC(O)(C1)C1CC(C)(C)C1CC2 (stereo unspecified) | – | inactive | inactive | 4.18% (inactive) | -0.674% | 2.69% | inactive
CC(C)C1=CC2=CCC3[C@@](C)(CCC[C@@]3(C)C(=O)O)C2CC1 (stereo partly specified) | inactive | inactive | – | 4.85% (inactive) | 5.3% | 10.4% | –
CC(=O)OC1CC2C(C)(C)C(=O)CC[C@]2(C)C2CC[C@@]3(C)C(c4ccoc4)OC(=O)C4OC43[C@]12C (stereo partly specified) | inactive | inactive | – | 5.91% (inactive) | 22.7% | 27.2% | –
O=c1[nH]c(=O)n(C2CC(O)C(CO)O2)cc1F (stereo unspecified) | – | – | inactive | 3.4% (inactive) | 3.49% | 8.27% | inactive
CC(=O)OC1CC[C@@]2(C)C(CC[C@@]3(C)C2CC=C2C4CC(C)(C)CC[C@]4(C(=O)O)CC[C@@]23C)C1(C)C (stereo partly specified) | – | inactive | inactive | 9.65% (inactive) | 12.5% | 29% | inactive
CNC(CC(=O)O)C(=O)O (stereo unspecified) | – | inactive | inactive | 0.835% (inactive) | 10.8% | 11.7% | inactive
